High-throughput results (PubChem BioAssay)
The list is a sample of the results.
aSyn UTR act: Activators working through SNCA 5'UTR binding (MLPCN); activity score, % (tested at 7.5 µM), hits read low; alpha-synuclein 5'UTR reporter, activators screen; 7.1% of 300,000 active; AID 1814; in the data active = activity score below about -60%
An asterisk follows results filed as active.

How did CCCn1c(CNc2ccccc2O)nc2ccccc21 do in these assays?
aSyn UTR act: -83.9*

Results for COc1cccc(CNc2ccc3c(c2)ncn3C(C)C)c1OC ?
aSyn UTR act: -86.5*

What do the screens show for `CC(=O)c1c(C)[nH]c(C(=O)Nc2ccc(C)cn2)c1C`?
aSyn UTR act: 84.9

How did O=C(O)c1cccc(NC(=S)N/N=C/c2ccccc2OCc2ccc(Br)cc2)c1 do in these assays?
aSyn UTR act: -83.7*

What do the screens show for `COC(=O)c1sc(-c2cccs2)cc1N`?
aSyn UTR act: -85.6*

What do the screens show for `O=C(c1cc(COc2c(F)cccc2F)on1)N1C[C@H]2CC[C@H]1C2`?
aSyn UTR act: -113.8*

How did Cc1cccc(CSc2nnc(-c3ccco3)o2)c1 do in these assays?
aSyn UTR act: -64.2*

Results for COC(=O)c1sccc1-c1ccc(/C=N/OC(=O)c2ccccc2)o1 ?
aSyn UTR act: -69.0*

Results for O=C(N/N=C/c1ccccc1Cl)c1[nH]c2ccc(Br)cc2c1-c1ccccc1 ?
aSyn UTR act: 70.8

Results for CCOc1cc(/C=C\c2[nH]c(=O)[nH]c(=O)c2[N+](=O)[O-])ccc1OC(C)CC (stereo not drawn) ?
aSyn UTR act: -67.0*

What do the screens show for `CCCCC(=O)Nc1cccc(-c2cn3ccsc3n2)c1`?
aSyn UTR act: -78.3*

How did CCc1ccc2c(c1)/C(=C/C(=O)c1cccs1)C(=O)N2 do in these assays?
aSyn UTR act: -65.0*

What do the screens show for `O=C(NC1CCCCC1)c1cc(-c2ccco2)on1`?
aSyn UTR act: -128.4*

Results for O=C(Nc1ccc2c(c1)nc1n2CCN(Cc2ccccc2)C1)c1cccs1 ?
aSyn UTR act: -91.4*

What do the screens show for `N#CC1=C(SCC(=O)Nc2ccccc2)NC(=O)CC1c1ccco1` (stereo not drawn)?
aSyn UTR act: -140.9*

What do the screens show for `O=C(Nn1c(SCc2cccc([N+](=O)[O-])c2)nc2ccccc2c1=O)c1ccccc1`?
aSyn UTR act: -145.0*

What do the screens show for `CC(NC(=O)c1cc(COc2cccc(C(F)(F)F)c2)on1)c1nccs1` (stereo not drawn)?
aSyn UTR act: -61.8*

What do the screens show for `CCCC(=O)N1CCN(c2nc3ccc(Br)cc3s2)CC1`?
aSyn UTR act: -141.5*

Results for O=C(O)c1ccc(/C=C/C(=O)c2ccc3c(c2)OCCCO3)cc1 ?
aSyn UTR act: -134.8*

Results for CN(C)c1ccc(NC(=O)c2ccc3nsnc3c2)cc1 ?
aSyn UTR act: -165.8*

How did CSc1cccc(NC(=O)/C=C/c2ccc(Cl)cc2)c1 do in these assays?
aSyn UTR act: -159.7*

Results for Cc1nc(-c2ccccc2)nn1-c1ccc([N+](=O)[O-])cc1 ?
aSyn UTR act: -87.2*

How did Clc1ccc(-c2cc(CSc3ccccc3)on2)cc1 do in these assays?
aSyn UTR act: -180.8*

How did O=C1C=C(Nc2ccc(O)cc2)C(=O)c2ccccc21 do in these assays?
aSyn UTR act: 67.5

How did N#Cc1cn(-c2ccccc2)nc1C(=O)c1ccccc1 do in these assays?
aSyn UTR act: -192.0*

What do the screens show for `CCCC(=O)Nc1ccc2oc(-c3cncc(Br)c3)nc2c1`?
aSyn UTR act: -94.1*

Results for c1ccc2c(c1)Cc1cc3ccccc3nc1-2 ?
aSyn UTR act: -102.2*

What do the screens show for `CCOC(=O)c1cc(-c2ccccc2)nn1Cc1cc(C)no1`?
aSyn UTR act: -81.0*

Results for Cc1cc(C)n(-c2nc(N(c3ccccc3)c3ccccc3)nc(-n3nc(C)cc3C)n2)n1 ?
aSyn UTR act: 57.0

What do the screens show for `Cc1ccccc1-n1ncc2c(SCC(=O)NCc3cccs3)ncnc21`?
aSyn UTR act: -113.6*

How did O=S(=O)(NCC1(N2CCOCC2)CCCCC1)c1ccccc1Cl do in these assays?
aSyn UTR act: -91.3*

Results for C/C(=N\NC(=S)Nc1ccc(F)cc1)c1ccc2c(c1)OCCO2 ?
aSyn UTR act: -80.3*

What do the screens show for `COc1ccc(CNC(=O)Nc2cccc(C)c2)cc1`?
aSyn UTR act: -152.6*

What do the screens show for `CC1CCc2nc(NC(=O)Cc3cccs3)sc2C1` (stereo not drawn)?
aSyn UTR act: -160.1*

Results for COc1ccc2[nH]c3c(NCCCOC(C)C)ncnc3c2c1 ?
aSyn UTR act: -138.5*

What do the screens show for `Cn1c(-c2ccc3c(c2)OCO3)cnc1NCc1ccccc1`?
aSyn UTR act: -103.6*

What do the screens show for `C/C(=C\C(=O)c1ccc(C)o1)Nc1ccc2c(c1)OCO2`?
aSyn UTR act: -170.3*

Results for CN(C)CCCNc1oc(/C=C/c2ccccc2)nc1C#N ?
aSyn UTR act: -88.3*

Results for Cc1cccc(-c2nnc(SCc3ccccc3)o2)c1 ?
aSyn UTR act: -102.4*

What do the screens show for `S=C(N/N=C/c1ccco1)NC1CC2CCC1C2` (stereo not drawn)?
aSyn UTR act: -89.5*

Results for COc1ccc(/C=N/Nc2nc(C(=O)O)cs2)cc1 ?
aSyn UTR act: -78.4*

Results for Cc1ccccc1C(=O)c1cccn1CC(=O)NCc1ccccc1Cl ?
aSyn UTR act: -99.6*

What do the screens show for `Cc1ccsc1/C=N/Nc1cccc(C(=O)O)c1`?
aSyn UTR act: 105.0

How did CCOc1ccc(CNC(=O)Nc2ccccc2)cc1 do in these assays?
aSyn UTR act: -102.6*

What do the screens show for `CCN(CCn1cccn1)C(=O)c1cc(COc2cc(C)ccc2C)on1`?
aSyn UTR act: -79.0*

What do the screens show for `CCC1=Nc2cc(C(=O)NCc3ccco3)ccc2Sc2ccc(C)cc21`?
aSyn UTR act: 104.2

What do the screens show for `COC(=O)c1ccc(COC(=O)CNC(=O)c2ccc(-c3ccccc3)cc2)cc1`?
aSyn UTR act: -87.2*

Results for CCOc1ccc(N/C=C/C(=O)c2ccc3ccccc3c2)c([N+](=O)[O-])c1 ?
aSyn UTR act: -158.5*

How did Cc1ncsc1C(=O)Nc1nc2c(s1)CCCC2 do in these assays?
aSyn UTR act: -158.6*

Results for c1csc(C2=NNC(=NC3CCCCC3)SC2)c1 ?
aSyn UTR act: -165.0*

Results for Cc1ccc2cc3c(N)c4c(C)ccc(C)c4nc3nc2c1 ?
aSyn UTR act: -76.9*

Results for Cc1ccc(C(=O)NCCC(=O)N2CCOCC2)cc1 ?
aSyn UTR act: -101.5*

What do the screens show for `COc1ccc(NC(=O)CSc2ccccc2)cn1`?
aSyn UTR act: -85.9*

How did Cc1cc(NC(=O)CCl)n(-c2nc3ccccc3s2)n1 do in these assays?
aSyn UTR act: -77.0*

Results for Cc1nnc(SCC(=O)NC(=O)Nc2ccc3c(c2)OCCO3)n1N ?
aSyn UTR act: -113.8*

Results for C=CCn1c(SCC(=O)c2[nH]c(C)c(C(=O)OCC)c2C)nc2scc(-c3ccccc3)c2c1=O ?
aSyn UTR act: 57.2

How did Cc1cccc(NC(=O)c2cc(=O)c3ccccc3o2)c1 do in these assays?
aSyn UTR act: -66.6*

What do the screens show for `CC1CCN(C(=S)Nc2ccc(SC(F)F)cc2)CC1`?
aSyn UTR act: -142.6*

What do the screens show for `c1ccc(Oc2nc(-c3ccccn3)nc3ccccc23)cc1`?
aSyn UTR act: -63.7*

What do the screens show for `CCCc1cc(=O)n2[nH]c(-c3ccc(Br)cc3)cc2n1`?
aSyn UTR act: -87.3*

What do the screens show for `COc1ccc(NC(=O)/C=C/c2ccccc2)c([N+](=O)[O-])c1`?
aSyn UTR act: -175.7*

What do the screens show for `CCCC(=O)N1CCN(c2nc3ccc(Cl)cc3s2)CC1`?
aSyn UTR act: -139.0*

What do the screens show for `Cc1ccc(-c2nc(C#N)c(NCC3CCCO3)o2)cc1` (stereo not drawn)?
aSyn UTR act: -88.2*

How did Nc1[nH]c(N=NC(=O)c2ccc(F)cc2)c2ccccc12 do in these assays?
aSyn UTR act: -147.1*
